BAZ2B inh – qHTS Assay for Inhibitors of BAZ2B; AlphaScreen BAZ2B-H3K14Ac peptide displacement; Potency, µM (highest dose often 114 µM), for the others: at the highest dose activity change, negative = inhibition, actives largely listed as inhibitors; 360,000 tested, 4.4% active; AID 504333, 2011; note: potency is the fitted concentration of half-maximal effect; % is set by controls: 0 for no effect and ±100 for the full control effect; nearly all actives have a fitted effect of over 60% in size
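In this displacement format the biotinylated H3(5-23) peptide acetylated at Lys14 serves as ligand at 50 nM, with BAZ2B at 50 nM in PBS pH 7.4 containing 0.01% Tween-20. Donor and acceptor beads are 10 ug/mL final.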
PI5P4K alpha inh – qHTS for Inhibitors of phosphatidylinositol 5-phosphate 4-kinase (PI5P4K); Phosphatidylinositol 5-phosphate 4-kinase type-2 alpha (Homo sapiens), P48426; PI5P4Kalpha enzyme, ADP-Glo luminescence, 60 min; stronger effect = lower value; max response, %; 330,000 tested, 1.2% active; AID 652105, 2013; active = max response of -50% or lower; inconclusive = between -30% and -50%; inactive = -30% or higher; note: value at the top dose of about 77 µM; % is set by controls: 0 for no effect and ±100 for the full control effect
Target sequence (P48426 whole entry, looked up): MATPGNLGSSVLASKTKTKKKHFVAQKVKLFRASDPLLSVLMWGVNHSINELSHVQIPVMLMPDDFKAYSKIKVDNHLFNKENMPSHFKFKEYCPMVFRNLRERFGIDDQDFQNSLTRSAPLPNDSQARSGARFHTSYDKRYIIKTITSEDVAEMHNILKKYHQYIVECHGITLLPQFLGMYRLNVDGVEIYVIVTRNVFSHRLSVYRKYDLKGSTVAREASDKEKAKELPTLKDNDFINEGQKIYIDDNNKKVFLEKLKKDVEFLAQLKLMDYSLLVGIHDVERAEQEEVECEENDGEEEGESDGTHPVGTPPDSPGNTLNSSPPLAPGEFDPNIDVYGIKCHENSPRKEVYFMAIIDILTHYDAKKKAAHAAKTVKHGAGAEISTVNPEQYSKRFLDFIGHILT
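ADP-Glo luminescence end-point after a 60 min room-temperature kinase reaction. PI5P4Kalpha and substrate in HEPES pH 7.4 buffer with EGTA, 0.1% CHAPS and 5% DMSO; ATP at 5 microM final.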
HP1b binding inh – HTS for Inhibitors of HP1-beta Chromodomain Interactions with Methylated Histone Tails. Potency, µM (series often up to 114 µM), for the others: at the top dose activity change, negative = inhibition, usual class: inhibitors. AlphaScreen HP1-beta / biotin-H3K9me3 peptide binding. 390,000 tested, 0.56% active. Chromobox protein homolog 1 (Homo sapiens), P83916; note: potency is the fitted concentration of half-maximal effect; nearly all actives have a fitted effect of over 70% in size
Target sequence (P83916 whole entry, looked up): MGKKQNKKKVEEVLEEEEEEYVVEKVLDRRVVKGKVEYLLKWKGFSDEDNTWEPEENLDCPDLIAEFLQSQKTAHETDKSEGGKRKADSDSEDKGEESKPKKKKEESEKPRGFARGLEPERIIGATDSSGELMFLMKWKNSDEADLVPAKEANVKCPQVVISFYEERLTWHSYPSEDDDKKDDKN
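AlphaScreen: HP1-beta (50 nM) preformed 30 min with biotin-H3(1-18)K9me3 peptide (50 nM) in PBS pH 7.4, 0.01% Tween-20. Compound added for 30 min at RT, then streptavidin donor/nickel chelate acceptor beads (10 ug/mL) for 30 min.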
JMJD2A Tudor inh – qHTS Assay for Inhibitors of JMJD2A-Tudor Domain. AlphaScreen JMJD2A-Tudor / H3K4me3 peptide binding. Potency, µM (top dose mostly 114 µM), without a hit: at the highest dose activity change, negative = inhibition, hits mostly inhibitors. 390,000 tested, 4.4% active; note: potency is the fitted concentration of half-maximal effect; % is set by controls: 0 for no effect and ±100 for the full control effect; nearly all actives have a fitted effect of over 50% in size
PLK1 PBD block – qHTS for Inhibitors of PLK1-PDB (polo-like kinase 1 - polo-box domain): Primary Screen; Serine/threonine-protein kinase PLK1 (Homo sapiens), P53350; Plk1 PBD binding of FITC phosphopeptide, fluorescence polarization; Potency, µM, for inactives: max response, negative = inhibition, hits mostly inhibitors; 360,000 tested, 2.8% active; note: potency is the fitted concentration of half-maximal effect; series mostly up to about 57 µM; % is set by controls: 0 for no effect and ±100 for the full control effect; nearly all actives have a fitted effect of over 65% in size
G9a inh – qHTS Assay for Inhibitors of Histone Lysine Methyltransferase G9a. G9a H3K9 monomethylation, AlphaScreen, 2 h. Potency, µM (series often up to 102 µM), for the others: at the highest dose activity, negative = inhibition, hits mostly inhibitors. 350,000 tested, 8.8% active. AID 504332, 2011; note: potency is the fitted concentration of half-maximal effect; % is set by controls: 0 for no effect and ±100 for the full control effect; nearly all actives have a fitted effect of over 75% in size
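Readings reflect AlphaScreen signal from monomethyl-H3K9 antibody detection. HMT at 20 nM; substrate b-H3K9 500 nM; cofactor SAM 20 uM; 2 h RT reaction; compounds tested as titrations in qHTS with 15 min preincubation.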
An asterisk follows results filed as active; ? = inconclusive; nt = not tested or not shown; ! = not active in a repeat; [ ] = another dose, or the depositor's remark. Shown are actives, neighbours in structure and some others; about 12% of the full set was active somewhere. Unless noted, calls come from the whole dose curve; as a rule, active = well fitted curve in the direction sought with a large enough effect; inconclusive = small, poorly fitted or top-dose-only effect, or another doubt; inactive = no such curve, though single readings can be large; an effect the other way counts as inactive or inconclusive.

SMILES	BAZ2B inh	PI5P4K alpha inh	HP1b binding inh	JMJD2A Tudor inh	PLK1 PBD block	G9a inh
CC(C)=N/N=C(\N)SCc1ccccc1	79µM*	1	33%	-19%	-8%	7.9µM*
S=c1[nH]ccn1-c1ccccc1Cl	-13%	-5	32%	22µM*	-7%	16µM*
CC1CCN(C(c2ccc(N(C)C)cc2)c2nnnn2C(C)(C)C)CC1 (stereo unspecified)	50µM*	3	?	56µM*	-3%	?
O=C(CCCN1C(=O)/C(=C\c2cccs2)SC1=S)Nc1ccccc1O	nt	-1	nt	nt	-8%	nt
O=C(Nc1cccc2cccnc12)c1cccc2ccccc12	-3%	nt	45%	-3%	1%	8%[59 µM]
O=C1CCC(C(=O)N2CCc3c(Cl)cccc3C2)CN1CCCN1CCOCC1 (stereo unspecified)	-12%	-9	37%	-1%	2%	40µM*
C=CCn1c(-c2ccc(OC)cc2)csc1=Nc1c(C)n(C)n(-c2ccccc2)c1=O	?	-8	-10%	?	-9%	?
CCc1cc2c(cc3c(=O)n(CC(=O)N4CCN(c5cccc(C)c5C)CC4)nc(CC)n32)s1	-15%	nt	9%	-20%	nt	-6%[59 µM]
CCCn1c(SCC(=O)NCc2ccc3c(c2)OCO3)n[nH]c1=O	34%	-3	19%	-9%	-11%	22%[12.7 µM]
O=c1c2cc([N+](=O)[O-])cc([N+](=O)[O-])c2[nH]n1-c1ccccc1	40µM*	-98*	35µM*	35µM*	-9%	28µM*
Cc1nc(N2CCOCC2)c2c(C(=O)NCc3ccc(Cl)cc3)c(C)oc2n1	10%[57.1 µM]	nt	53%	-9%	nt	-7%[59 µM]
Cc1cc(F)ccc1-n1nnc(C(N)=O)c1C	4%	nt	8%	-15%	nt	4%[59 µM]
COc1cc(C2SC(C)C(=O)N2CCc2ccccc2)cc(OC)c1OC (stereo unspecified)	-3%	1	31%	-7%	-18%	50µM*
Cc1onc(-c2ccccc2)c1C(=O)Nc1sc2c(c1C#N)CCC2	?	nt	?	50µM*	?	?
Cc1occc1-c1nnc(SCC(=O)c2c[nH]c3ccccc23)n1C	-22%	-2	-26%	56µM*	24µM*	40µM*
COc1ccc(C2Nc3cccc4cccc(c34)N2)cc1Br	45µM*	3	?	40µM*	-26%	35µM*
Cc1cccc(CNC(=O)c2ccc3c(c2)c(C)c(C)n3Cc2ccccc2)c1	?	nt	13%	-24%	nt	-32%[59 µM]
COc1cc(C(=S)N2CCCC2)cc(Cl)c1OCC(=O)Nc1ccc(C)cc1C	?	?	?	?	8.4µM*	7.9µM*
O=C(O)CSc1nnc(CNc2ccc(Cl)cc2)n1Cc1ccccc1	?	-21	-2%	79µM*	27µM*	-33%[2.33 µM]
CC(C)n1c(SCC(=O)Nc2nncs2)nnc1-c1ccco1	50µM*	-74*	-12%	56µM*	0%	nt
Cc1cc(/C=C2\SC(=O)N(C)C2=O)c(C)n1-c1ccc(S(N)(=O)=O)cc1	-3%	-10	24%	-8%	-4%	45µM*
CC(=O)c1ccc(NC(=S)NCC(c2ccco2)N2CCCC2)cc1 (stereo unspecified)	-23%	1	25%	-22%	-10%	50µM*
COc1cc(SC)ccc1C(=O)NCCNC(=O)c1nonc1N	-2%	0	140%	1%	-12%	-10%
COc1ccc(N2CCN(C(=O)c3cccc(F)c3)CC2)c([N+](=O)[O-])c1	?	4	1%	?	-12%	-48%
O=C(O)/C=C\c1ccc(O)c(O)c1	nt	nt	nt	nt	nt	2.5µM*
SMILES	BAZ2B inh	PI5P4K alpha inh	HP1b binding inh	JMJD2A Tudor inh	PLK1 PBD block	G9a inh
Cc1cc(NC(=O)c2cccc(S(=O)(=O)N3CCCCCC3)c2)n(-c2ccccn2)n1	15%	-5	19%	?	?	12%[59 µM]
CCn1c(C)c(C)c2cc(C(=O)NCCc3cc(OC)c(OC)c(OC)c3)ccc21	45µM*	nt	-12%	?	nt	?
CC(C)[C@H](NC(=O)NCCC1=CCCCC1)C(=O)O	-9%	3	50%	2%[11.4 µM]	-10%	19%
N#Cc1nc(COc2ccccc2)oc1N1CCOCC1	-5%	0	21%	3%	1%	-3%[12.7 µM]
Cc1ccoc1C(=O)N1CCN(C(=O)c2occc2C)CC1	4%	4	28%	-8%	0%	11%
N#C/C(=C\c1ccc(O)c(O)c1)C(=O)c1ccc(O)c(O)c1	2.2µM*	-60*	?	0.71µM*	14%	2.2µM*
CCN1CCN(C(=O)C2CCN(Cc3cc(Cl)ccc3O)CC2)CC1	?	nt	?	10µM*	-1%	10µM*
Cn1c(CS/C(N)=N/N=C/c2ccccc2)c(Br)c(=O)n1-c1ccccc1	?	-27	-6%	50µM*	24µM*	35µM*
Cc1cccc2sc(NNC(=O)c3ccc(S(=O)(=O)N4CCc5ccccc5C4)cc3)nc12	4µM*	-9	-15%	8.9µM*	-13%	40µM*
CN(Cc1ccccc1)Cc1c(F)cccc1F	56µM*	nt	?	7.1µM*	-5%	11µM*
Cc1oc(-c2ccccc2Cl)nc1CSc1nncn2c1cc1occc12	-27%	nt	33%	3%	nt	-1%[59 µM]
O=C(c1cc(C(F)(F)F)cc(C(F)(F)F)c1)N1CCC2(CC1)CCN(c1ccncc1)CC2	nt	nt	nt	nt	nt	6%[12.7 µM]
O=C(O)c1ccc(NC(CSCc2ccccc2F)C(=O)O)c([N+](=O)[O-])c1 (stereo unspecified)	-14%	-12	1%	32µM*	-1%	?
O=C(COc1ccccc1F)Nc1cc(S(=O)(=O)Nc2cccc(Cl)c2)ccc1O	10%	-23	-13%	-22%	24µM*	?
CCC(C)NC(=O)N1c2ccccc2Sc2ccccc21 (stereo unspecified)	-28%	3	5%	?	-12%	45µM*
O=C(Nc1ccc(NC(=O)c2ccco2)cc1)c1cnccn1	27%	9	21%	-12%	-3%	10%[59 µM]

High-throughput results deposited in PubChem by National Center for Advancing Translational Sciences (NCATS).
